# Inconclusive results are not listed. Active and inactive are the calls of the source. The calls were made as follows: active = hit-call score of the fitted dose curve at least 0.9, where 1 is the maximum; inconclusive = response in the unintended direction; inactive = score below 0.9.
# Key:
# [1] = read-out: ABC Transporter (ABCB1), ABCB1 (gene 5243); experiment: CLD_ABCB1_6hr: CellzDirect (CLD) Gene Expression Assay for ABC Transporter (ABCB1) at 6 hours (AID 2283659);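 also: hits raise ABCB1 transcript above the DMSO vehicle baseline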
# Summary of the method: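 Primary human hepatocytes (two donor preparations) dosed daily for two days with chemicals at multiple concentrations, 0.2% DMSO vehicle; harvested 6 h post-dose. ABCB1 mRNA induction quantified by qNPA chemiluminescence; gain-of-signal fitted versus DMSO.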
# [2] = read-out: alkyl and aryl transferase (GSTA2), GSTA2 (gene 2939); experiment: CLD_GSTA2_6hr: CellzDirect (CLD) Gene Expression Assay for alkyl and aryl transferase (GSTA2) at 6 hours (AID 2283666)
# Summary of the method: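 Primary human hepatocytes from two donor preparations were dosed daily with fresh compound at multiple concentrations, 0.2% DMSO vehicle. GSTA2 mRNA was measured at 6 hours by qNPA chemiluminescence; induction fitted relative to DMSO, with cytotoxicity flagged morphologically.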
# [3] = read-out: organic anion transporter (SLCO1B1), SLCO1B1 (gene 10599); experiment: CLD_SLCO1B1_6hr: CellzDirect (CLD) Gene Expression Assay for organic anion transporter (SLCO1B1) at 6 hours (AID 2283668);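 also: active means mRNA induction above DMSO baseline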
# Summary of the method: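 Primary human hepatocytes dosed daily with test chemicals (multiple concentrations) in 0.2% DMSO vehicle; harvested at 6 h. SLCO1B1 mRNA quantified by qNPA chemiluminescence, fitted as gain-of-signal versus DMSO; cytotoxicity from phase-contrast morphology flagged alongside.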
# [4] = read-out: sulfotransferase (SULT2A), SULT2A1 (gene 6822); experiment: CLD_SULT2A_6hr: CellzDirect (CLD) Gene Expression Assay for sulfotransferase (SULT2A) at 6 hours (AID 2283669);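 also: hits raise transcript level above the DMSO vehicle baseline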
# Summary of the method: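 Primary human hepatocytes from two donor preparations were dosed daily with chemicals or 0.2% DMSO and harvested at 6 h. Transcript induction read by qNPA chemiluminescence, fitted for gain of signal relative to DMSO; morphology-based cytotoxicity annotated.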
# [5] = Tanguay_ZF_120hpf_PIG_legacy: (Legacy) Oregon State University Tanguay Lab 120 Hour Post-fertilization zebrafish Assay for Pigmentation Malformation (AID 2283650)
# Summary of the method: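 Dechorionated Tropical 5D wild-type embryos, one per well from 6 hpf, statically exposed at 28C in the dark until 120 hpf, 0.64% DMSO final. Pigmentation scored present/absent by brightfield microscopy; dead embryos not scored; fitted versus DMSO.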
# [6] = Tanguay_ZF_120hpf_CIRC_legacy: (Legacy) Oregon State University Tanguay Lab 120 Hour Post-fertilization zebrafish Assay for Circulatory Malformation (AID 2283651)
# Summary of the method: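 Tropical 5D wild-type embryos, dechorionated with pronase at 4 hpf, were placed singly in wells at 6 hpf and exposed statically at 28C to 120 hpf (0.64% DMSO final). Circulatory malformation was scored present/absent by brightfield microscopy.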
# [7] = system: Thyroperoxidase (TPO), gene 54314; experiment: CCTE_Simmons_AUR_rTPO: CCTE's Amplex UltraRed Assay for Thyroperoxidase (TPO) Inhibition, Simmons Lab (AID 2283662);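 as to AC50: potency for loss of signal meaning inhibition of peroxidase activity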
# Summary of the method: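 Rat thyroid microsomal TPO + 25 uM AUR in 200 mM K phosphate; cpd 5 nM–87.5 uM [final], 8 conc, 0.5% DMSO; 300 uM H2O2 starts rxn; 37C dark 30 min; endpoint FI 544/590 nm; n=3.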
# [8] = CCTE_Simmons_CellTiterGLO_HEK293T: Viability Assessment in CCTE's Assays for Thyroperoxidase (TPO) Inhibition, Simmons Lab (AID 2283665);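 as to AC50: cells exposed to compound for 24 h before readout; actives reduce ATP signal below DMSO vehicle meaning cytotoxicity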
# Summary of the method: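 HEK293T cells in DMEM with 1% FBS were dosed with 8 concentrations (5 nM–87.5 uM final, 0.5% DMSO) for 24 hr at 37C; ATP content was read by CellTiter-Glo luminescence, loss-of-signal versus DMSO, three biological replicates.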
# [9] = Tanguay_ZF_120hpf_SWIM_legacy: (Legacy) Oregon State University Tanguay Lab 120 Hour Post-fertilization zebrafish Assay for Swim Bladder Malformation (AID 2283654);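 also: swim bladder malformation in each larva scored yes or no under brightfield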
# Summary of the method: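 Dechorionated wild-type Tropical 5D zebrafish embryos, one per well from 6 hpf, were statically exposed at 28C until 120 hpf in 0.64% DMSO. Swim bladder malformation scored as present/absent by brightfield microscopy; not scored in dead larvae.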
# [10] = Tanguay_ZF_120hpf_NC_legacy: (Legacy) Oregon State University Tanguay Lab 120 Hour Post-fertilization zebrafish Assay for Notochord and Tail Malformation (AID 2283656)
# Summary of the method: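 Dechorionated 5D zebrafish, 1/well from 6 hpf; static exposure to 120 hpf, 28C, sealed, dark; final DMSO 0.64% v/v. NC scored binary (present/absent); dead embryos not scored. Fit vs DMSO baseline, gain direction.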
# [11] = Tanguay_ZF_120hpf_TR_legacy: (Legacy) Oregon State University Tanguay Lab 120 Hour Post-fertilization zebrafish Assay for Touch Response (AID 2283667)
# Summary of the method: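 Tropical 5D wild-type zebrafish embryos statically exposed to 120 hpf at 28°C, sealed and dark-covered, 0.64% DMSO final; touch response scored as present/absent by brightfield microscopy at 120 hpf. Trimethyltin chloride 5 uM positive control; dead embryos not scored.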
# [12] = read-out: xenobiotic metabolism (CYP1A1), CYP1A1 (gene 1543); experiment: CLD_CYP1A1_6hr: CellzDirect (CLD) Gene Expression Assay for xenobiotic metabolism (CYP1A1) at 6 hours (AID 2283661);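 as to AC50: potency for transcript induction above DMSO vehicle baseline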
# Summary of the method: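 Primary human hepatocytes from two donors, compound versus 0.2% DMSO vehicle. CYP1A1 mRNA measured 6 h after dosing by quantitative nuclease protection assay with chemiluminescent read-out; induction fitted relative to DMSO, cytotoxicity flagged by microscopy.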
# [13] = read-out: glucuronosyltransferase (UGT1A1), UGT1A1 (gene 54658); experiment: CLD_UGT1A1_6hr: CellzDirect (CLD) Gene Expression Assay for glucuronosyltransferase (UGT1A1) at 6 hours (AID 2283672)
# Summary of the method: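 Primary human hepatocytes from two donor preparations, dosed with fresh solutions in 0.2% DMSO, harvested at 6 h. UGT1A1 mRNA measured by qNPA chemiluminescence; induction fitted upward versus DMSO.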
# [14] = read-out: xenobiotic metabolism (CYP1A2), CYP1A2 (gene 1544); experiment: CLD_CYP1A2_6hr: CellzDirect (CLD) Gene Expression Assay for xenobiotic metabolism (CYP1A2) at 6 hours (AID 2283663)
# Summary of the method: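 Primary human hepatocytes from two donor preparations, dosed daily with multiple concentrations in 0.2% DMSO and harvested at 6 h. CYP1A2 mRNA induction measured by chemiluminescent qNPA, gain of signal fitted against DMSO; cytotoxicity flagged morphologically.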
structure (smiles),measurement,setting,value
COc1nc(C)nc(NC(=O)NS(=O)(=O)c2ccccc2Cl)n1,outcome,[1],inactive
same,outcome,[2],inactive
same,outcome,[3],inactive
same,outcome,[4],inactive
CN(C)C(=S)SSC(=S)N(C)C,outcome,[5],inactive
same,outcome,[6],inactive
same,outcome,[1],inactive
same,outcome,[7],inactive
same,AC50,[8],40.2 µM (active)
same,outcome,[2],inactive
same,outcome,[3],inactive
CC1=C(C(=O)Nc2ccccc2)SCCO1,outcome,[5],inactive
same,outcome,[6],inactive
same,AC50,[7],5.33 µM (active)
same,outcome,[4],inactive
Cc1cc(Cl)ccc1OCC(=O)O,outcome,[5],inactive
same,outcome,[9],inactive
same,outcome,[1],inactive
same,outcome,[2],inactive
same,outcome,[4],inactive
CCOc1cc(Oc2ccc(C(F)(F)F)cc2Cl)ccc1[N+](=O)[O-],outcome,[9],inactive
same,outcome,[10],inactive
same,outcome,[1],inactive
same,outcome,[2],inactive
same,outcome,[3],inactive
same,outcome,[4],inactive
CCOC(=O)CC(SP(=S)(OC)OC)C(=O)OCC (stereo not drawn),outcome,[6],inactive
same,AC50,[9],28.8 µM (active)
same,outcome,[1],inactive
same,AC50,[7],3.4 µM (active)
same,outcome,[8],inactive
same,outcome,[2],inactive
same,AC50,[11],26.5 µM (active)
same,outcome,[3],inactive
same,outcome,[4],inactive
CNC(=O)ON=CC(C)(C)SC,outcome,[5],inactive
same,outcome,[6],inactive
same,outcome,[9],inactive
same,AC50,[12],0.000972 µM (active)
same,outcome,[2],inactive
same,AC50,[11],21 µM (active)
CC(C)C1(C)N=C(c2nc3ccccc3cc2C(=O)O)NC1=O (stereo not drawn),outcome,[5],inactive
same,outcome,[6],inactive
same,outcome,[9],inactive
same,outcome,[3],inactive
same,outcome,[4],inactive
same,outcome,[13],inactive
CC(Oc1ccc(Cl)cc1Cl)C(=O)O (stereo not drawn),outcome,[5],inactive
same,outcome,[6],inactive
same,outcome,[9],inactive
same,outcome,[12],inactive
same,outcome,[2],inactive
CC(C)(C)c1ccc(CSc2cnn(C(C)(C)C)c(=O)c2Cl)cc1,outcome,[6],inactive
same,outcome,[9],inactive
same,outcome,[2],inactive
same,outcome,[3],inactive
same,outcome,[4],inactive
O=C(Nc1ccccc1)Nc1ccnc(Cl)c1,outcome,[5],inactive
same,outcome,[6],inactive
same,outcome,[9],inactive
same,AC50,[7],27.6 µM (active)
same,AC50,[8],53.8 µM (active)
same,outcome,[2],inactive
same,outcome,[13],inactive
C#CCOS(=O)OC1CCCCC1Oc1ccc(C(C)(C)C)cc1 (stereo not drawn),outcome,[5],inactive
same,outcome,[6],inactive
same,outcome,[9],inactive
same,outcome,[2],inactive
same,outcome,[4],inactive
CCCCC(CC)COC(=O)c1ccccc1C(=O)OCC(CC)CCCC (stereo not drawn),outcome,[5],inactive
same,outcome,[6],inactive
same,outcome,[9],inactive
same,outcome,[14],inactive
same,outcome,[3],inactive
same,outcome,[4],inactive
CON(C)C(=O)Nc1ccc(Cl)c(Cl)c1,outcome,[5],inactive
same,outcome,[6],inactive
same,outcome,[9],inactive
same,AC50,[7],35 µM (active)
same,outcome,[8],inactive
same,outcome,[4],inactive
Fc1ccc(Oc2ccnc3cc(Cl)cc(Cl)c23)cc1,outcome,[5],inactive
same,outcome,[6],inactive
same,outcome,[9],inactive
same,AC50,[12],3.13 µM (active)
same,outcome,[11],inactive
same,outcome,[13],inactive
COC(=O)N(OC)c1ccccc1COc1ccn(-c2ccc(Cl)cc2)n1,outcome,[5],inactive
same,outcome,[6],inactive
same,outcome,[9],inactive
same,outcome,[2],inactive
same,outcome,[3],inactive
same,outcome,[4],inactive

# Reference: PubChem BioAssay (EPA / NIEHS)
